From PubChem BioAssay (NCATS)
Results filed as inconclusive are left out. Calls of active or inactive are those of the source. Calls come from the whole dose curve; as a rule, active = well fitted cell-killing curve with a large enough effect; inconclusive = small, poorly fitted or top-dose-only effect; inactive = no such curve, though single readings can be large or run the other way.

assay: qHTS of pediatric cancer cell lines to identify multiple opportunities for drug repurposing: Primary screen for SJ-GBM2 cells (AID 1347091); conditions: SJ-GBM2 viability, CellTiter-Glo luminescence, 48 h; series mostly up to 46 µM; activity change, negative = cytotoxic: at the top concentration
Source text: Drug repurposing or repositioning has been offered as a strategy for drug development in oncology programs. This approach has special potential for childhood cancers and other rare or orphan diseases, where the expected return on new drug development has been a disincentive to pharmaceuticals.
In this project we exploit the poly-pharmacology of drugs to discover new indications via phenotypic screening of a panel of 19 well-characterized cell lines derived from solid tumors seen in children and adolescents. The goal is to identify approved drugs with previously unrecognized anticancer properties that has the potential to reveal new mechanisms and biological processes involved in carcinogenesis or drug resistance. We employed a titration-based paradigm (quantitative high-throughput screening or qHTS), where all compounds were tested at multiple concentrations for their effect on cell viability. Concentration-response curves (CRCs) were derived directly from the primary screen, and both potency and efficacy values were used to identify compounds with robust bioactivity profiles. We screened the NIH Chemical Genomics Center (NCGC) Pharmaceutical Collection (NPC) and Mechanism Interrogation Plate (MIPE) small molecule collections of approved and investigational compounds against these cell lines; and measured metabolically active cells after 48 hours of compound treatment as a proxy for cell viability.
Assay Submitter: Nathalia J. Martinez, National Center for Advancing Translational Sciences, National Institutes of Health, Rockville, MD, USA; email: natalia.martinez@nih.gov
[1] Shen, M et al. Quantitative high-throughput phenotypic screening of pediatric cancer cell lines identifies multiple opportunities for drug repurposing. Oncotarget 2017 Dec 19;9(4):4758-4772. PMID 29435139.
The cells were obtained from University of North Carolina (UNC), Pediatric Preclinical Testing Program (PPT), and Coriell Institute (CI).
qHTS cell viability assay:
Cells were assayed in growth media at a density of 500-1,000 cells/well. Five microliters of cells were dispensed into 1,536-well, white, solid-bottom, TC-treated plates (Greiner Bio One) using a multidrop dispenser and incubated at 37 degrees C, 5% CO2, under a humidified atmosphere for 5 hours. Twenty-three nanoliters of compounds and controls (neutral control DMSO or positive control bortezomib at final concentration of 2.3 µM) were subsequently transferred by Kalypsys pintool. For primary screens, the MIPE collection was tested at 11-point dilutions (final concentrations range from 0.78 nM to 46 µM) and the NPC collection at 8-point dilutions (final concentrations range from 0.59 nM to 46 µM). Compounds tested in follow-up screens were assayed at 11-point dilutions. Cells were incubated for 48 hours, followed by addition of 3 uL of CellTiter-Glo (Promega). After a 15 min incubation at room temperature, samples were analyzed for luminescence intensity using a ViewLux High-throughput CCD imager equipped with clear filters.
Potency is the fitted concentration of half-maximal effect.

| Structure (SMILES) | activity change, negative = cytotoxic | Potency |
| --- | --- | --- |
| O=[N+]([O-])c1ccc(/C=N\O)o1 | 134% (inactive) |  |
| NC(=O)C1(N2CCCCC2)CCN(CCCC(=O)c2ccc(F)cc2)CC1 | -3.21% (inactive) |  |
| CC[C@]12CCCN3CCc4c(n(c5ccccc45)C(=O)C1)[C@@H]32 |  | 5.96 µM (active) |
| Cc1ccc(S(=O)(=O)NC(=O)NC2CCCC2)cc1 | 9.48% (inactive) |  |
| Nc1ccc(S(=O)(=O)NCc2ccccc2)cc1 | 5.43% (inactive) |  |
| CCOC(=O)[C@@](C)(N)Cc1ccc(O)c(O)c1 | -21.1% (inactive) |  |
| CCCCCCCCCCCCSCCOCCO | 1.52% (inactive) |  |
| OCCOCCN1CCN(C2=Nc3ccccc3Sc3ccccc32)CC1 | -4.64% (inactive) |  |
| O=C(CN1CCN(Cc2ccc3c(c2)OCO3)CC1)N1c2ccccc2Sc2ccccc21 | 9.13% (inactive) |  |
| COc1ccc(/C=N/NC(=O)c2ccncc2)cc1OC | 15.2% (inactive) |  |
| CCOc1ccc(NC(C)=O)cc1 | -6.12% (inactive) |  |
| CC(=O)Nc1ccc(S(=O)(=O)Nc2ccc([N+](=O)[O-])cc2)cc1 | 14.4% (inactive) |  |
| Cl/C(=C\n1cncn1)c1ccc(Cl)cc1Cl | -1.73% (inactive) |  |
| CCC(Cc1c(I)cc(I)c(N)c1I)C(=O)O (stereo not given) | 35.1% (inactive) |  |
| CCN(CC)CCOC(=O)C1(c2ccccc2)CCCC1 | 12.6% (inactive) |  |
| CC(C)[N+](C)(C)CC(O)COc1cccc2ccccc12 (stereo not given) | 3.32% (inactive) |  |
| CCN1CCN(C(=O)N[C@@H](C(=O)N[C@@H]2C(=O)N3C(C(=O)O)=C(CSc4nnnn4C)CS[C@H]23)c2ccc(O)cc2)C(=O)C1=O | 4.9% (inactive) |  |
| CNCCc1ccccn1 | 20.4% (inactive) |  |
| CO[C@H]1C=CO[C@@]2(C)Oc3c(C)c(O)c4c(O)c(c(/C=N/N5CCN(C)CC5)c(O)c4c3C2=O)NC(=O)/C(C)=C\C=C[C@H](C)[C@H](O)[C@@H](C)[C@@H](O)[C@@H](C)[C@H](OC(C)=O)[C@@H]1C | -13.6% (inactive) |  |
| N=C(N)N1CCc2ccccc2C1 | 1.07% [at 4.84 µM] (inactive) |  |

| Structure (SMILES) | activity change, negative = cytotoxic | Potency |
| --- | --- | --- |
| Cc1ccc(-c2ncc(Cl)cc2-c2ccc(S(C)(=O)=O)cc2)cn1 | 26.2% (inactive) |  |
| O=C(NCCc1c[nH]c2ccccc12)c1cccnc1 | 16.4% (inactive) |  |
| c1ccc(-c2nc[nH]c2-c2ccccc2)cc1 | 3.7% (inactive) |  |
| CC(C)CCCC(C)N (stereo not given) | 24.3% (inactive) |  |
| CN(C)CCOC(c1ccc(Cl)cc1)c1ccccn1 (stereo not given) | 14.1% (inactive) |  |
| CCCCC(CC)COC(=O)/C=C/c1ccc(OC)cc1 (stereo not given) | 11.9% (inactive) |  |
| C=CCN1CCc2nc(N)sc2CC1 | 2.52% (inactive) |  |
| Cc1c[nH]c2ccccc12 | 22.6% (inactive) |  |
| O=C(N/N=C/c1ccc([N+](=O)[O-])o1)c1ccc(O)cc1 | -2.1% (inactive) |  |
| O=C1OC(CN2CCOCC2)CN1/N=C/c1ccc([N+](=O)[O-])o1 (stereo not given) | 99.4% (inactive) |  |
| Cc1c(-c2ccccc2)oc2c(C(=O)OCCN3CCCCC3)cccc2c1=O | 8.1% (inactive) |  |
| CCCCCCCCCCCCCCC[C@H](O)[C@@H](N)CO | 14% (inactive) |  |
| Cn1c(=O)c2[nH]c(Br)nc2n(C)c1=O | 1.36% (inactive) |  |
| CCC1NC(=O)c2cc(S(N)(=O)=O)c(Cl)cc2N1 (stereo not given) | 22.2% (inactive) |  |
| CN1CCN(c2c(F)cc3c(=O)c(C(=O)O)cn4c3c2SCC4)CC1 | 53.7% (inactive) |  |
| CC(=O)Nc1ncc([N+](=O)[O-])s1 | 104% (inactive) |  |
| OCc1ccccn1 | 20.5% (inactive) |  |
| O=C1C(O)=C(O)C(=O)C(O)=C1O | 20.8% (inactive) |  |
| COc1cc(C(=S)N2CCOCC2)ccc1O | 1.92% (inactive) |  |
| CCCCOC(=O)CC(CC(=O)OCCCC)(OC(C)=O)C(=O)OCCCC | 5.97% (inactive) |  |
